This note sets out measurements from PubChem BioAssay.

The structures appear in SMILES notation. The source made the active and inactive calls.

Assay [1] can be described thus: binders of probe aFSTL3 on microarray, primary screen, stem cell growth factor project, biochemical, small-molecule microarray, fluorescence 635/667 (AID 1064).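 Further: measures binding of the biotinylated anti-FSTL3 antibody to printed compounds.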 The note with it: higher = more signal.
Assay [2] is described as follows: binders from COS7 lysate, DM2A8 probe, primary screen, torsin A project, cell lysate, small-molecule microarray, fluorescence 635/667 (AID 1065). The note with it: higher = more signal, COS7 lysate expressing mutant human TOR1A.
Assay [3] in a line: binders of probe aFGF2 on microarray, primary screen, stem cell growth factor project, biochemical, small-molecule microarray, fluorescence 635/667 (AID 1067).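 Further: measures binding of biotinylated aFGF2 protein to printed compounds on slides; z-score merges feature fluorescence and signal-to-noise across triplicate slides.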 The note with it: higher = more signal.
A short description of assay [4]: binders of probe aFGF10 on microarray, primary screen, stem cell growth factor project, biochemical, small-molecule microarray, fluorescence 635/667 (AID 1071).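 Further: score merges 667 nm spot intensity and signal to noise from triplicate slides.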 To be noted: higher = more signal.
Assay [5] addresses Neurogenic locus notch homolog protein 2 (Homo sapiens) (UniProt Q04721). Briefly: Notch2 binders on small-molecule microarrays, primary screen, biochemical, small-molecule microarray, 635 nm fluorescence, stem cell growth factors (AID 1073). The note with it: Notch2 binding, higher = more signal.
Assay [6] concerns the target Pro-neuregulin-1, membrane-bound isoform (Homo sapiens) (UniProt Q02297). Nature of the assay: NRG1 binders on small-molecule microarrays, primary screen, psychiatric disease protein project, biochemical, small-molecule microarray, fluorescence 635/667 (AID 1075).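 Further: score combines 667 nm spot fluorescence with signal to noise.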 The note with it: NRG1 binding, 635 nm fluorescence, higher = more signal.
Assay [7] deals with Neuregulin-1 EGF-like domain. Nature of the assay: binders of neuregulin-1 EGF-like domain, primary screen, biochemical, small-molecule microarray, 635 nm fluorescence (AID 1081).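 Further: binding of the protein to compounds printed on small-molecule microarray slides.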 The note with it: small-molecule microarray binding, higher = more signal.
Assay [8] in a line: FRG1 promoter luciferase signal modulators, primary screen, FRG1 inhibition for FSHD, cell-based, C2C12 myotubes, firefly/Renilla luciferase, luminescence (AID 1084). The note with it: higher = more signal, called active from +8 up or from −8 down.
The nature of assay [9]: binders of probe aFST on microarray, primary screen, stem cell growth factor project, biochemical, small-molecule microarray, fluorescence 635/667 (AID 1086).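 Further: score merges 667 nm fluorescence with signal-to-noise of each printed compound spot.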 The note with it: higher = more signal.
Assay [10] is described as follows: binders of probe aHhip on microarray, primary screen, stem cell growth factor project, biochemical, small-molecule microarray, fluorescence 635/667 (AID 1087).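 Further: score merges spot fluorescence at 667nm with spot signal to noise ratio.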 The note with it: higher = more signal.
Assay [11] has as its system PRMT1 (protein arginine N-methyltransferase 1). Briefly: PRMT1 binders on small-molecule microarrays, primary screen, biochemical, small-molecule microarray, 635 nm fluorescence (AID 1088).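 Further: binding of Prmt1 protein to compounds spotted on small-molecule microarray slides.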 To be noted: small-molecule microarray binding, higher = more signal.
A short description of assay [12]: yeast growth modulation, basal conditions, primary screen, YJM789 clinical isolate, OD600, 24 h (AID 1089).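 Further: growth of clinical yeast isolate S. cerevisiae YJM 789 seeded 1000 cells per well; test concentration not given here.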 The note with it: S. cerevisiae YJM789 growth, higher = more signal, called active from +8 up or from −8 down.
Assay [13] in a line: fission yeast growth modulation, primary screen, strain 972, OD600, 24 h, no modulator (AID 1090).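 Further: basal condition with compound alone and no growth modifier present; test concentration not given here.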 To be noted: S. pombe 972 growth, higher = more signal, called active from +8 up or from −8 down.
A short description of assay [14]: S. cerevisiae growth modulation with rapamycin, primary screen, strain BY4716, OD600, 96 h (AID 1091). Further: test concentration not given here. The note with it: higher = more signal, called active from +8 up or from −8 down.
For assay [15], the target named is Torsin-1A-interacting protein 2 (Homo sapiens) (UniProt Q8NFQ8). Briefly: LULL1 binders on small-molecule microarray, primary screen, cell lysate, human LULL1 lysate, 635/667 nm fluorescence (AID 1092).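 Further: score merges per-feature 667 nm fluorescence with signal-to-noise.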 To be noted: hLULL1 lysate binding, 635 nm fluorescence, higher = more signal.
Assay [16] in a line: E. coli growth modulation, two-sided OD650, primary screen, E. coli filamentation project, strain DRC41, 24 h (AID 1093).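 Further: MC1000 strain lacking acrAB efflux and sulA so SOS filamentation is blocked; test concentration not given here.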 To be noted: OD650, 24 h, higher = more signal, called active from +8 up or from −8 down.
The nature of assay [17]: small-molecule microarray binders of probe aLefty2, primary screen, biochemical, biotinylated probe, 635/667 nm fluorescence (AID 1094).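 Further: score merges spot fluorescence near 667 nm with spot signal-to-noise ratio.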 The note with it: higher = more signal.
The subject of assay [18] is Noggin (protein binding on small-molecule microarray). Nature of the assay: Noggin binders on small-molecule microarray, primary screen, biochemical, 635/667 nm fluorescence (AID 1095).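 Further: score merges 667 nm feature fluorescence with signal to noise over triplicate slides.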 The note with it: 635 nm fluorescence, higher = more signal.
For assay [19], the target named is Neurogenic locus notch homolog protein 3 (Homo sapiens) (UniProt Q9UM47). Nature of the assay: NOTCH3 binders on small-molecule microarray, primary screen, biochemical, 635/667 nm fluorescence (AID 1096). To be noted: NOTCH3 binding, 635 nm fluorescence, higher = more signal.
Assay [20] in a line: small-molecule microarray binders of probe aEGFR, primary screen, biochemical, biotinylated probe, 635/667 nm fluorescence (AID 1097).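 Further: probe is a biotinylated anti-EGFR antibody binding compounds printed on slides; score combines fluorescence near 667 nm and signal to noise of each spot.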 To be noted: higher = more signal.

Chain of Neurogenic locus notch homolog protein 3 (Homo sapiens) (Q9UM47 whole entry, looked up): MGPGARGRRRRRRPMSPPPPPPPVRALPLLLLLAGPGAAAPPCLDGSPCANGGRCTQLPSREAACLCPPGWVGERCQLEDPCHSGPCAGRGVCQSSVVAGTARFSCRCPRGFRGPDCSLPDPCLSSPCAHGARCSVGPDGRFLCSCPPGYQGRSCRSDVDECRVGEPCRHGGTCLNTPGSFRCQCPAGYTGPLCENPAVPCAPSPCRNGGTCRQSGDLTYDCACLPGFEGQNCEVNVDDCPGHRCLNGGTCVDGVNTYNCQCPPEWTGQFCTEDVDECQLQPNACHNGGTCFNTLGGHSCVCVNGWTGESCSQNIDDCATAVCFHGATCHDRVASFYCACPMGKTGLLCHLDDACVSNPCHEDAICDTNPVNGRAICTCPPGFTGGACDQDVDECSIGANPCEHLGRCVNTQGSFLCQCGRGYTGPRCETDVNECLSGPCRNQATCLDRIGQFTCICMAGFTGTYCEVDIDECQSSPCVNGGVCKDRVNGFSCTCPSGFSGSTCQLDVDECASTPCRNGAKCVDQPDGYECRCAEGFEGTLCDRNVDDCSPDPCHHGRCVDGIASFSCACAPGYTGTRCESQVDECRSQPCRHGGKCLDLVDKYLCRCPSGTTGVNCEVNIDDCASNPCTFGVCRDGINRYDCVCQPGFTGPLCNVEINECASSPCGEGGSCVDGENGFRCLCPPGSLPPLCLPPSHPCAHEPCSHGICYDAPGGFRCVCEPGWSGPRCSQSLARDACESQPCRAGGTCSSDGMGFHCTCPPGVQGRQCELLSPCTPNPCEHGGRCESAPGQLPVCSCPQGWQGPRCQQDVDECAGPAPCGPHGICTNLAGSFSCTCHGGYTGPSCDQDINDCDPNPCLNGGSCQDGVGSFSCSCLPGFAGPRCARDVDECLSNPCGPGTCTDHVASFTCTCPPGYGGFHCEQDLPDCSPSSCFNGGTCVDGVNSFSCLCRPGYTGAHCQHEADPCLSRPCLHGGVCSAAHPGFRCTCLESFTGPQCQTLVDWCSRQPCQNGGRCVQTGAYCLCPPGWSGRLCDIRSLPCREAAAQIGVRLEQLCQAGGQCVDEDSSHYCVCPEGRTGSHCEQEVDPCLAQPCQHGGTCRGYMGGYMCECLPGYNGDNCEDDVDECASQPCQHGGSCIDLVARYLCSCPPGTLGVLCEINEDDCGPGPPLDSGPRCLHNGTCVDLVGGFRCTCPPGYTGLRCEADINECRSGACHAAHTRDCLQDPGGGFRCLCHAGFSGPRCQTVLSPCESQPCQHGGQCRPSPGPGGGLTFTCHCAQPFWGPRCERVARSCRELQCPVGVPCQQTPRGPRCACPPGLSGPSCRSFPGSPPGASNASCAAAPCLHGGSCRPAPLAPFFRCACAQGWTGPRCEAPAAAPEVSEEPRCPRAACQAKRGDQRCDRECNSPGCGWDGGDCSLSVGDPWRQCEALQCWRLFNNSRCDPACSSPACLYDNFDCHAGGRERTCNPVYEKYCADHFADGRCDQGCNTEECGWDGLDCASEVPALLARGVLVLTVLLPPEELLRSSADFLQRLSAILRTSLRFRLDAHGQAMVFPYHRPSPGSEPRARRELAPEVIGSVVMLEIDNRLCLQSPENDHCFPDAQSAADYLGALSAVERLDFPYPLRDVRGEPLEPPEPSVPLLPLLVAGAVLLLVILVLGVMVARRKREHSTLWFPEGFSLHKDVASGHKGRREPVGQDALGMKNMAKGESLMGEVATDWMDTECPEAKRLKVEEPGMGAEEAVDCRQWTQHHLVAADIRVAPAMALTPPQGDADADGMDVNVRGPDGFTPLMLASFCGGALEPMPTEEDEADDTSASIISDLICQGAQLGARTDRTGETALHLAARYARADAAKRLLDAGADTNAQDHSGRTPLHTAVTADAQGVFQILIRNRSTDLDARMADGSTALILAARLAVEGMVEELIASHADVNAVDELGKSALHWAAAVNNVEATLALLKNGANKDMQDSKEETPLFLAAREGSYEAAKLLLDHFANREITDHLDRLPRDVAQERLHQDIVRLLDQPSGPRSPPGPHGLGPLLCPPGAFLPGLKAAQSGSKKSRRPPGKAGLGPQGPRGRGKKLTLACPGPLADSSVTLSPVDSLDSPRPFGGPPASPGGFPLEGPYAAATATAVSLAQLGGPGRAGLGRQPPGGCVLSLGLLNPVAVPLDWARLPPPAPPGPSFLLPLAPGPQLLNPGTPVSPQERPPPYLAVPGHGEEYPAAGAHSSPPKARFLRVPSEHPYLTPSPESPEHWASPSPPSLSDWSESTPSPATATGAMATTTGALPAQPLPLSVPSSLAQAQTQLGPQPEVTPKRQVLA
Chain of Pro-neuregulin-1, membrane-bound isoform (Homo sapiens) (Q02297 whole entry, looked up, the tested form may be a part, canonical isoform): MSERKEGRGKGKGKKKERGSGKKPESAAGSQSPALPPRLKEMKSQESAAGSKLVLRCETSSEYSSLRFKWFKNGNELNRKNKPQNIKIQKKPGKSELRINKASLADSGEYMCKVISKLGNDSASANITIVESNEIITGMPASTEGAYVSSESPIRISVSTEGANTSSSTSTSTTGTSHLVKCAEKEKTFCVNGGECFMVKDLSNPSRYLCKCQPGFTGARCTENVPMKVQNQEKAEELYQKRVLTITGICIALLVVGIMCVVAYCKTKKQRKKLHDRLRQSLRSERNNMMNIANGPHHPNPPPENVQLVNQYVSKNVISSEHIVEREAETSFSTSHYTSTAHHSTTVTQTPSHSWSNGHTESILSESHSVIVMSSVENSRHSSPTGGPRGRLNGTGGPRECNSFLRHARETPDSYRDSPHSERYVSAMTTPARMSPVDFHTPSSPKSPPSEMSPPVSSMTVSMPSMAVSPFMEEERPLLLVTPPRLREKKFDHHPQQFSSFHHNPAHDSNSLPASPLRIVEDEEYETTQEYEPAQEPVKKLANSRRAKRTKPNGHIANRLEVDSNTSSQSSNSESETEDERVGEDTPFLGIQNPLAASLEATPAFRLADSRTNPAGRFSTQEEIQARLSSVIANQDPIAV
Chain of Torsin-1A-interacting protein 2 (Homo sapiens) (Q8NFQ8 whole entry, looked up): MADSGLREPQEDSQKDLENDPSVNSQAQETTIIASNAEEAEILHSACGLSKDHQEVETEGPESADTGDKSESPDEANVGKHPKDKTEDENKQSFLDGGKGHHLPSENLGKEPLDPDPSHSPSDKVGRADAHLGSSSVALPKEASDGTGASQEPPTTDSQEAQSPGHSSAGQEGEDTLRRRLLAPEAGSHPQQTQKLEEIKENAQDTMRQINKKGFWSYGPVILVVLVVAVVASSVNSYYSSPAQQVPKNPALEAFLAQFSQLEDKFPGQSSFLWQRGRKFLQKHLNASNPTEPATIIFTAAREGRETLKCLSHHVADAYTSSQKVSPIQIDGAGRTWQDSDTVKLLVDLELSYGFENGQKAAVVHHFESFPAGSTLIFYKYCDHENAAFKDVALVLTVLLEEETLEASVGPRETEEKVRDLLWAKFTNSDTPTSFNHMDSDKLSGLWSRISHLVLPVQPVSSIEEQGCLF

Regarding `[N-]=[N+]=NCc1ccccc1C[C@]1(C(=O)NCCN2CCOCC2)N=C(c2ccc(OCCCO)cc2)O[C@H]1c1ccccc1CN=[N+]=[N-]`, the composite z-score in [1] is -0.199; in assay [2], -0.671; in assay [3], 0.0011; in assay [4], 1.12; in [5], 1.03; in assay [6] it was 1.11. Besides, the composite z-score in assay [7] was 1.2; in assay [9], 1.26; in assay [10], 0.0139; in [11], 1.53; in assay [15] it was -3.05; in assay [17], 0.111. Also, the composite z-score came out at 1.16 in assay [18], 1.08 in [19] and 0.0278 in [20]. Also, the z-score in assay [8] is -0.0883 (inactive); in [12] it was -2.57 (inactive); in assay [13], -0.847 (inactive); in assay [14], -0.802 (inactive); in assay [16], 1.2 (inactive).

With `COC(=O)c1c(CC[C@@H](CO)NC(=O)Nc2ncn[nH]2)oc(C(=O)Cc2ccccc2)c1C(=O)OC`, the composite z-score in assay [1] was -0.468; in assay [2], -0.0764; in [3], -0.214; in assay [4], 0.511; in assay [5], 1.21; in assay [6], 0.163. Moreover, the composite z-score was 0.778 in [7]; 0.524 in [9]; 0.0722 in [10]; 1.08 in assay [11]; 2.99 in assay [15]; -0.016 in assay [17]. Also, the composite z-score in assay [18] is 0.565; in [19], 1.17; in [20], -0.0697. Further, the z-score in assay [8] is 0.004 (inactive); in [12], -0.342 (inactive); in [13], 0.387 (inactive); in [14], 0.285 (inactive); in assay [16] it was -0.871 (inactive).

Consider `CC(=O)NCCCC[C@@H]1NC(=O)[C@@H]2C[C@H](C(=O)NCc3ccc(F)cc3)[C@H](c3ccc(O)cc3)N2C1=O`, for which the composite z-score was 0.114 in assay [1]; 0.798 in assay [2]; 0.0377 in assay [3]; 0.639 in assay [4]; -0.326 in assay [5]; 0.772 in [6]. The composite z-score in assay [7] is 1.47; in assay [9] it was -0.21; in assay [10] it was -0.0994; in assay [11] it was 1.54; in assay [15] it was 2.41; in assay [17] it was -0.128. Further, the composite z-score in assay [18] was 1.67; in [19], 0.208; in [20], -0.122. Besides, the z-score in [8] was -0.0693 (inactive); in [12], -0.36 (inactive); in [13], -1.36 (inactive); in assay [14], -0.713 (inactive); in assay [16], 1.53 (inactive).

Regarding `C=CCNC(=O)[C@@H]1[C@H]2C(=O)O[C@H](c3ccccc3)[C@H](c3ccccc3)N2[C@H](c2ccccc2OCCO)[C@@]12C(=O)N(C(=O)OCCOC)c1ccc(C#CCC(C(=O)OC)C(=O)OC)cc12`, the composite z-score in assay [1] was found to be 2.39; in [2], 0.691; in assay [3], 0.605; in assay [4], 1.16; in [5] it was 1.6; in assay [6] it was 2.26. Also, the composite z-score in assay [7] came to 1.31; in assay [9], 3.09; in assay [10], 0.856; in assay [11], 1.53; in [15], 3.56; in assay [17] it was 0.891. Moreover, the composite z-score in assay [18] is 1.9; in assay [19], 1.07; in [20] it was 0.573. The z-score was 0.847 (inactive) in assay [8]; 1.38 (inactive) in assay [12]; 2.06 (inactive) in assay [13]; 6.46 (inactive) in [14]; 0.221 (inactive) in [16].

On to `O=C(NCc1ccccc1)[C@@H]1c2ccccc2C(=O)N(C2CCCCC2)[C@H]1c1ccc(CO)cc1`, for which the composite z-score was -1.15 in assay [1]; 0.149 in assay [2]; -0.0407 in assay [3]; 0.57 in assay [4]; -0.287 in assay [5]; 1.68 in assay [6]. In addition, the composite z-score is 1.38 in [7]; -0.309 in [9]; -0.283 in assay [10]; 1.47 in assay [11]; 2.53 in [15]; -0.322 in [17]. Further, the figures for the composite z-score in [18], in assay [19] and in assay [20] were 1.41, 1.03 and -0.352, respectively. In addition, the z-score in assay [8] was -1.48 (inactive); in assay [12] it was -0.406 (inactive); in [13] it was -0.577 (inactive); in [14] it was 0.39 (inactive); in assay [16], -0.175 (inactive).

For the compound `C=CC[C@@]1(C(=O)OC)N=C(c2ccc(OCCCO)cc2)O[C@@H]1c1ccccc1CN=[N+]=[N-]`, the composite z-score is 0.0729 in assay [1]; 0.0269 in [2]; -0.116 in assay [3]; -0.438 in assay [4]; 0.406 in assay [5]; 0.482 in assay [6]. The composite z-score in assay [7] is 1.1; in [9], 0.166; in assay [10], -0.199; in [11], 1.3; in assay [15], 1.41; in assay [17] it was 0.0427. Also, the composite z-score in assay [18] was 0.744; in assay [19] it was -0.159; in assay [20], -0.0531. Besides, the z-score is -0.484 (inactive) in assay [8]; -3.29 (inactive) in assay [12]; -4.42 (inactive) in [13]; 6.32 (inactive) in assay [14]; 1.21 (inactive) in assay [16].
